# Reference: PubChem BioAssay (NCI)
# About 83,000 compounds went through this panel and 20% of them were active in at least one assay; those are over-represented in the sample as a whole.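 Percent growth is the endpoint: 0 to 100 indicates growth inhibition (40 means 60% inhibition), 0 means no net growth, and negative values indicate cell death.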 A number with no mark means an inactive call. Activity calls are given as the source filed them. Rule for the calls: active = growth percent below 10; inactive = the rest.
# Columns and labels:
# Assay in all cases: NCI-60 one-dose screen, 48 h (100 = growth as untreated, 0 = no growth, -100 = all killed)
# Details in all cases: 10 µM unless noted
# DU-145 prostate = test system: DU-145 prostate
# K-562 leukemia = test system: K-562 leukemia
# MALME-3M melanoma = test system: MALME-3M melanoma
# MDA-MB-231 breast = test system: MDA-MB-231 breast
# RXF 393 renal = test system: RXF 393 renal
# SF-268 CNS = test system: SF-268 CNS
# SF-295 CNS = test system: SF-295 CNS
# SF-539 CNS = test system: SF-539 CNS
# UACC-257 melanoma = test system: UACC-257 melanoma
# M14 melanoma = test system: M14 melanoma
# HCT-15 colon = test system: HCT-15 colon
# HT29 colon = test system: HT29 colon
# SNB-75 CNS = test system: SNB-75 CNS
# SNB-19 CNS = test system: SNB-19 CNS
# U251 CNS = test system: U251 CNS
# PC-3 prostate = test system: PC-3 prostate
# SK-MEL-5 melanoma = test system: SK-MEL-5 melanoma
# UACC-62 melanoma = test system: UACC-62 melanoma
# LOX IMVI melanoma = test system: LOX IMVI melanoma
# SK-MEL-28 melanoma = test system: SK-MEL-28 melanoma
SMILES,growth (DU-145 prostate),growth (K-562 leukemia),growth (MALME-3M melanoma),growth (MDA-MB-231 breast),growth (RXF 393 renal),growth (SF-268 CNS),growth (SF-295 CNS),growth (SF-539 CNS),growth (UACC-257 melanoma),growth (M14 melanoma),growth (HCT-15 colon),growth (HT29 colon),growth (SNB-75 CNS),growth (SNB-19 CNS),growth (U251 CNS),growth (PC-3 prostate),growth (SK-MEL-5 melanoma),growth (UACC-62 melanoma),growth (LOX IMVI melanoma),growth (SK-MEL-28 melanoma)
C(=N/Nc1ncnc2nc[nH]c12)/c1ccccn1,32.1%,24.8%,46.4%,53.7%,66.8%,26.6%,20.1%,20.6%,51.5%,14.2%,35.4%,58.8%,75.5%,53.8%,32.6%,31%,16.9%,27%,19.1%,49.1%
CCCCNc1nc(NN2C(=O)c3cccc4cccc(c34)C2=O)nc(-n2cnc3ccccc32)n1,98.6%,34%,105%,87.8%,74.8%,89.9%,88.9%,75.9%,99%,103%,85.2%,98%,85.8%,86.9%,69.3%,77.4%,75.6%,88.3%,87.4%,94.1%
Cc1nc2ccccc2c(/C=C/c2ccccc2)c1C(=O)/C=C/c1ccc(C(F)(F)F)cc1,-88.7% (active),1.82% (active),-61.4% (active),-43.7% (active),-81.7% (active),-6.77% (active),-74.2% (active),-84.9% (active),-21.9% (active),-31.3% (active),-19.9% (active),5.76% (active),-5.13% (active),-64.9% (active),-62.1% (active),-28% (active),-78.9% (active),-51.6% (active),-87.4% (active),-67% (active)
COc1cccc2c(=O)c3c(sc12)c(NCCCN)nc1ccccc13,33.1%,-7.71% (active),90.9%,10.3%,61%,61.4%,72.8%,56.1%,94.1%,33.9%,28.9%,-29.3% (active),58.2%,51%,39.5%,55.9%,85.9%,88.3%,-81.7% (active),91.4%
COc1ccc([C@H]2c3cc(OC)c(OC)cc3C=C(C=O)C2CO)cc1OC (stereo not given in full),61.9%,20.1%,68.2%,70.2%,-9.23% (active),60.5%,12.7%,38%,39.7%,35.7%,43.1%,19%,15.8%,50.9%,36.2%,29%,24.6%,33.9%,46.3%,55.3%
O=C(Nc1ccc(F)cc1F)c1cc(F)ccc1O,21.9%,9.5% (active),-25.7% (active),10.8%,2.57% (active),15.8%,6.99% (active),17.1%,-8.33% (active),25.6%,12.4%,93.4%,10.6%,10.7%,10.6%,13.5%,-59.1% (active),-0.318% (active),9.88% (active),21.9%
COc1cc(CNS(=O)(=O)c2ccc(C)cc2)ccc1OCc1cn(-c2ccccc2)nn1,103%,73.4%,99.7%,95.4%,99.9%,98.2%,93.5%,94.6%,82.3%,99.2%,88.2%,103%,91.9%,92.3%,89.1%,86.7%,80.1%,75.2%,94.1%,101%
Brc1ccc2[nH]cc(-c3nc(-c4c[nH]c5ccncc45)cs3)c2c1,-91.4% (active),-61.5% (active),-83.6% (active),-84.4% (active),-91.8% (active),-65.7% (active),-84.8% (active),-94.9% (active),-23.2% (active),-73.3% (active),-67.8% (active),-63.2% (active),51.9%,-79.5% (active),-83.9% (active),-66.8% (active),-44.1% (active),-79.4% (active),-97.4% (active),-95.6% (active)
CC1CN(C2CCCCC2)C(=S)N(c2ccccc2)C1=O (stereo not given),115%,117%,119%,115%,123%,102%,103%,103%,109%,108%,103%,111%,92.1%,101%,105%,90.1%,104%,105%,105%,114%
Cc1nc(/N=C(\N)NC(=O)Nc2ccccc2Cl)sc1C,13.2%,13.1%,53.1%,50.5%,4.01% (active),60.6%,12.6%,0.177% (active),69.5%,24%,30.1%,18%,-29.2% (active),44.2%,29.2%,33.1%,32.6%,45.7%,43.3%,63.2%
O=C1c2cccc3cccc(c23)C(=O)N1Nc1nc(NC2CCCCC2)nc(N2CCOCC2)n1,108%,88.9%,90.1%,82.9%,109%,99.7%,105%,98.4%,100%,95.4%,93.1%,107%,88.9%,91%,97.5%,98.2%,92.7%,89.1%,91.1%,101%
O=[N+]([O-])c1ccc(Cl)c(-c2cc(CCCCO)on2)c1,111%,102%,102%,103%,99.2%,99.3%,111%,96.7%,117%,110%,110%,103%,81.7%,95.4%,101%,104%,104%,93.8%,97.6%,107%
C=C1C(=O)O[C@H]2[C@H]1CC/C(COC(=O)CCC(=O)NCCOCCOCC(=O)Nc1ccc(OC)c(C(N)=O)c1O)=C\CC[C@@]1(C)O[C@@H]21,101%,86.2%,92.7%,95.2%,67.9%,95.2%,97.3%,88.8%,77.6%,93.3%,92.3%,101%,95.6%,99%,94.9%,101%,102%,89.2%,87.7%,93.2%
CCN1C(=O)N(CC)C2Nn3c(s/c(=C\c4ccc([N+](=O)[O-])cc4)c3=O)=NC21 (stereo not given),91.8%,29.4%,70.3%,47.8%,103%,90%,93.9%,94.3%,43.4%,48%,61.6%,109%,82%,89.3%,80.3%,16%,93.4%,75.6%,94.2%,78.4%
